# Hits are enriched below; roughly 9.3% of the tested compounds scored in any of these assays.
# SMN2 splice enh: qHTS Assay for Enhancers of SMN2 Splice Variant Expression | HEK293 SMN2-luciferase splicing reporter, luminescence, 30-36 h | Potency, µM (doses to about 46.1 µM), inactives show top-dose activity change, positive = activation, actives largely listed as activators | actives 2.8% (n = 210,000); note: % of control where 0% means no effect; nearly all actives have a fitted effect of over 55% in size
#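 qHTS luciferase splicing reporter: luminescence rises when SMN2 exon 7 is included in transfected HEK293 cells. Compound exposure lasted 30-36 h at 37C, with 4.5 mM final sodium butyrate as control, followed by a ONE-Glo read.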
# ELG1 repair inh: qHTS screen for small molecules that inhibit ELG1-dependent DNA repair in human embryonic kidney (HEK293T) cells expressing luciferase-tagged ELG1. HEK293T ELG1-luciferase reporter, luminescence, 16 h; DNA damage induced by 5-fluorouridine. Potency, µM (titrated, usually from 46.1 µM), inactives show top-dose activity change, negative = inhibition, hits mostly inhibitors. actives 2.3% (n = 330,000). AID 504467, 2011; note: % is set by controls: 0 for no effect and ±100 for the full control effect; nearly all actives have a fitted effect of over 55% in size
#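 Cells (2,000 per well) received 5-fluorouridine plus test compound or DMSO and were incubated 16 hr at 37 °C, 5% CO2. Luciferase activity was read by luminescence 30 min after ONE-Glo addition; signal suppression marked inhibition of damage-induced ELG1 function.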
# ELG1 genotox: qHTS screen for small molecules that induce genotoxicity in human embryonic kidney (HEK293T) cells expressing luciferase-tagged ELG1; HEK293T ELG1-luciferase reporter, luminescence, 16 h; Potency, µM (doses to about 46 µM), for inactives: at the highest dose activity change, positive = activation, hits mostly activators; actives 1.3% (n = 330,000); note: % of control where 0% means no effect; nearly all actives have a fitted effect of over 60% in size
#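 Luminescence read-out: rising ELG1-luciferase signal, reflecting elevated ELG1 protein under genetic stress, flags genotoxic compounds. Cells were treated for 16 hr at 37 °C before ONE-Glo detection.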
# Rab9 promoter act: qHTS Assay for Rab9 Promoter Activators. Huh7 Rab9 promoter-luciferase reporter, luminescence, 24 h. Potency, µM (top dose mostly 9.22 µM), for inactives: top-dose activation, negative = inhibition, usual class: activators. actives 2.8% (n = 320,000). AID 485297, 2010; note: % of control where 0% means no effect; nearly all actives have a fitted effect of over 60% in size
#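 Cell-based reporter: Huh7 stable for Rab9 promoter-driven luciferase, plated in reduced-serum medium with 10% FBS at 1500 cells/well, compound-treated 24 h at 37 °C, luminescence read after 10 min reagent.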
# FLuc modulator: qHTS profiling assay for firefly luciferase inhibitor/activator using purifed enzyme and Km concentrations of substrates (counterscreen for miR-21 project); purified FLuc, Km substrates, luminescence inhibition; Potency, µM (series often up to 57.5 µM), inactives show at the highest dose activity change, negative = inhibition, hits mostly inhibitors; actives 6.9% (n = 360,000); AID 588342, 2011;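 note: plate controls were vehicle for no effect and reference inhibitor for full effect; nearly all actives have a fitted effect of over 55% in size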
# Target sequence (P08659 whole entry, looked up): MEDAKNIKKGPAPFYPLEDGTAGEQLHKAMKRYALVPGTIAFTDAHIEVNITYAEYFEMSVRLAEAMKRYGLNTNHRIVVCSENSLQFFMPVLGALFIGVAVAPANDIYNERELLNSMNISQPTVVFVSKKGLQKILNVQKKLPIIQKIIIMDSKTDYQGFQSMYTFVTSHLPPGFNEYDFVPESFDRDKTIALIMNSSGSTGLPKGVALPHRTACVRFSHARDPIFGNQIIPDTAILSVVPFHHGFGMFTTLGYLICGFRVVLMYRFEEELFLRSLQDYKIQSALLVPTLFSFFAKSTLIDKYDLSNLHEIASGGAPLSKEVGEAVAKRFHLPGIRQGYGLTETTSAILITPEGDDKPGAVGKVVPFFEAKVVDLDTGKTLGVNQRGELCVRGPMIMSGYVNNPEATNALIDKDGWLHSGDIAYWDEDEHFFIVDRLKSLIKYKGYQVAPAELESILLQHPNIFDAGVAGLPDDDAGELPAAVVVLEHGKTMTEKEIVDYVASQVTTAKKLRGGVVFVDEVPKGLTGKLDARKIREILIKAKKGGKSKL
#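 Biochemical qHTS of compounds, final roughly 60 µM downward over six points, against 10 nM purified firefly luciferase using Km concentrations of substrates (10 uM D-luciferin, 10 uM ATP) in Tris acetate pH 7.5 buffer; luminescence output.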
# NPC1 prom act: qHTS Assay for NPC1 Promoter Activators; actives 2.4% (n = 320,000); AID 485313, 2010; Huh7 NPC1 promoter luciferase reporter, 24 h; Potency, µM (series often up to 9.22 µM), inactives show at the highest dose activation, hits mostly activators; note: % of control where 0% means no effect; nearly all actives have a fitted effect of over 60% in size
#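 In 1536-well qHTS, Huh7 cells harboring an NPC1 promoter–luciferase construct received compound for 24 h; activation was quantified by luminescence following luciferase reagent addition.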
# * marks the source's active call; other numbers are inactive results; ? = inconclusive; / = no result shown; ! = not active in a repeat; [ ] = another dose, or the depositor's remark. Calls come from the whole dose curve; as a rule, active = well fitted curve in the direction sought with a large enough effect; inconclusive = small, poorly fitted or top-dose-only effect, or another doubt; inactive = no such curve, though single readings can be large; an effect the other way counts as inactive or inconclusive. Potency is the fitted concentration of half-maximal effect.
SMILES,SMN2 splice enh,ELG1 repair inh,ELG1 genotox,Rab9 promoter act,FLuc modulator,NPC1 prom act
COc1ccc(OC)c(NC(=O)c2cc(=O)c3c(C)cc(C)cc3o2)c1,2%,/,/,/,-6%,/
Cc1nc(Nc2ccncc2)c2oc3ccccc3c2n1,-2%,16µM*,-20%,-21%,0%,-15%
O=C(NCCCc1ccccc1)c1cccs1,-9%,?,12%,26%,?,?
Cc1cc(C)cc(NC(=O)c2ncn(-c3ccccc3)n2)c1,11µM*,/,/,/,?,/
CCOC(=O)c1sc(=NC(=O)c2cccs2)n(C)c1C,3.2µM*,?,?,?,1.3µM*,1%
OC1CCN(c2c3c(nc4cc(-c5cccc(F)c5)nn24)CCCC3)CC1,29%,?,0%,8%,?,1%
O=C(/C=C/c1ccco1)c1ccc(O)cc1,6%,?,?,?,13µM*,13%
Cc1cc(Cl)n2ncc(-c3ccccc3)c2n1,/,?,?,?,12µM*,25%
COc1cccc(C=Nc2ccc3c(c2)CCC3)c1O,/,-1%,6%,-1%,2.7µM*,-5%
CCOc1cc(N2CCOCC2)c(OCC)cc1NC(=O)COc1cccc(CC)c1,/,23µM*,-7%,-12%,8%,-3%
Cc1ccc2c(c1)N(CC(=O)Nc1ccccc1C(F)(F)F)C(=O)c1cccnc1O2,/,/,/,/,1%,/
COc1ccccc1C(=O)Nc1ccc(C(=O)c2ccccc2)cc1,-5%,?,4%,?,13µM*,-5%
O=C(N/N=C/c1ccc(O)cc1)c1ccncc1,/,2%,-1%,-3%[1.84 µM],-20%,-1%
CCCCN1CCc2c([nH]c3ccc(C)cc23)C1=O,?,?,26%,3.5µM*,2.4µM*,2.8µM*
CNS(=O)(=O)c1ccc(C(=O)NCC(=O)NCCC(c2ccccc2)c2ccccc2)cc1,/,8%,1%,-5%,13%,-10%
COc1cccc(C(=O)NCCc2csc(-c3ccc(Cl)cc3)n2)c1,/,/,/,/,21µM*,/
Cc1occc1C(=O)N/N=C/c1cccc2ccccc12,/,?,7.3µM*,2.2µM*,5.4µM*,?
CC(C)CC(=O)Nc1ccc2oc(-c3cccnc3)nc2c1,?,?,?,?,13µM*,?
COc1ccccc1C(=O)Nc1ccccc1SC(=O)c1ccccc1OC,/,?,12µM*,?,5.4µM*,?
CCOc1ccccc1NC(=O)C(CC(C)C)NS(=O)(=O)c1ccc2c(c1)oc(=O)n2C (configuration not stated),4%,/,/,/,1%,/
CCN(c1cccc(C)c1)S(=O)(=O)c1cc(Br)cc2c1N(C(C)=O)C(C)C2 (configuration not stated),-63%,/,/,/,-5%,/
COc1ccc(-n2ccc(-c3nn(-c4cccc(C(F)(F)F)c4)ccc3=O)n2)cc1,-18%,8.2µM*,-1%,-1%,-2%,-8%
O=C(NCCSc1ccc(Br)cc1)c1ccccc1,-4%,1%,1%,1%,-11%,-2%
Cc1ccc2c(=O)cc(C(=O)Nc3c(C(=O)c4ccc(F)cc4)oc4ccccc34)oc2c1C,9%,/,/,/,-4%,/
CC(=O)Oc1ccc2c(c1)C(=O)c1ccccc1CO2,-32%,?,?,7%,4.8µM*,1%
CC(C)c1ccc(NC(=O)c2cc(S(=O)(=O)NC3CCCCC3)ccc2F)cc1,/,/,/,/,-3%,/
